Experimental data: PubChem BioAssay (Tox21)
Results filed as inconclusive are left out. A number with no mark means an inactive call. Calls come from the whole dose curve; as a rule, active = well fitted activation curve with a large enough effect in the repeat runs; inconclusive = weak or mixed curves; inactive = flat fitted curve, though single readings scatter.

Experiment: Caspase-3/7 induction in HepG2 cells by small molecules, qHTS assay (AID 1346978); note: nearly all actives have a fitted effect of over 15% in size
Conditions: HepG2 caspase-3/7 activation, Caspase-Glo luminescence, 17 h; series mostly up to 92.4 µM; caspase activation: at the top concentration
Summary of the method: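 Caspase-3/7 induction was measured by Caspase-Glo 3/7 luminescence (30 min, room temperature) after a 17 hr compound exposure of wild-type HepG2 cells seeded at 2,000 per well and pre-incubated 5 hr.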
% is set by controls: 0 for no effect and ±100 for the full control effect.

Compound | caspase activation
OC[C@@H](O)[C@H](O)[C@@H](O)[C@@H](O)CO | -0.0375%
CCCCCCCC/C=C\CCCCCCCC(=O)OC[C@@H](O)[C@H]1OC[C@H](O)[C@H]1O | 6.42%
O=C(O)CCNC(=O)c1ccccc1 | 1.74% [at 42.5 µM]
Nc1nc(=O)n([C@@H]2O[C@H](CO)[C@@H](O)[C@@H]2F)cc1I | -0.596% [at 42.5 µM]
CC(C)CCC(=O)CCC(C)C | -0.245%
CCOC(=O)C(=O)c1csc(NC=O)n1 | 0.133% [at 42.5 µM]
CC(C)C(=O)c1ccccc1 | -0.0966%
FC(F)(F)/C(=N\OCC1OCCO1)c1ccc(Cl)cc1 | -0.625%
OCCCCCCCl | -0.311%
CCCCCC(=O)OCC | 0.683%
CN=C(NC#N)NCCSCc1csc(N=C(N)N)n1 | -0.736% [at 42.5 µM]
CCCCCCCCOC(C)=O | -0.181%
C=CCOC(=O)c1ccc(C(=O)OCC=C)c(C(=O)OCC=C)c1 | -0.159%
CC(C)COC(=O)/C=C/c1ccccc1 | -2.58%
CCN(CCO)c1cccc(C)c1 | 0.85%
C[N+](C)(C)CC(O)CCl (stereo not given) | 1.39%
CCCCCCCCCCCCC | 0.0618%
CCC1COC(=O)O1 (stereo not given) | -0.317%

Compound | caspase activation
CCCCCCCCCCC | 1.88%
CC1CCC(C(C)(C)S)C(=O)C1 (stereo not given) | -0.13%
CC1=CC[C@H](CC=O)C1(C)C | 2.97%
CCCCOC(=O)[C@@H](C)Oc1ccc(Oc2ccc(C(F)(F)F)cn2)cc1 | -1.34%
CCC(O)C(C)(C)C (stereo not given) | -0.606%
O=C(Oc1ccccc1C(=O)O)c1ccccc1O | -2% [at 42.5 µM]
CCOC(=O)CC#N | 0.145%
C=CCOCC(CO)(COCC=C)COCC=C | -1.21% [at 42.5 µM]
NC(=O)NC(=O)Cc1ccccc1 | -0.0093% [at 42.5 µM]
O=C1CC[C@H](C(=O)N2CCCCC2)N1 | 0.243% [at 42.5 µM]
COc1ccc(NS(=O)(=O)c2ccc(N)cc2)nn1 | 0.495% [at 42.5 µM]
COC(OC)C(C)c1ccccc1 (stereo not given) | 1.29%
O=CN1CCOCC1 | 0.35%
CN[C@@H]1[C@H](O)[C@H](NC)[C@H]2O[C@@]3(O)C(=O)C[C@@H](C)O[C@H]3O[C@@H]2[C@H]1O | 0.816% [at 42.5 µM]
COC(/C=C(\C)CCC=C(C)C)OC | -1.81%
C[C@H](CCC(=O)O)[C@H]1CC[C@H]2[C@@H]3[C@H](O)C[C@@H]4C[C@H](O)CC[C@]4(C)[C@H]3C[C@H](O)[C@]12C | 1.21% [at 42.5 µM]
CCN(Cc1cccc(S(=O)(=O)O)c1)c1ccccc1 | 0.119%
